# Experimental data as given in PubChem BioAssay AID1030 (National Center for Advancing Translational Sciences (NCATS), 2008).
# In all, about 220,000 compounds went through this assay and about 16,000 (7.3%) were called active. About 25% were inconclusive and are not listed. The entries come from a sample that favours actives as a whole. Values without a mark were called inactive. The call rests on the fitted dose curve; in most records, active means well fitted inhibition curve with a large enough effect (not every such curve was filed as active); inconclusive means small, poorly fitted or top-dose-only effect, or another doubt; inactive means no such curve, though single readings can be large or run the other way.
# Biological target: Aldehyde dehydrogenase 1A1 (Homo sapiens) (UniProt P00352)
# Assay: qHTS Assay for Inhibitors of Aldehyde Dehydrogenase 1 (ALDH1A1);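 on activity, negative = inhibition: plate controls were no enzyme wells and a reference inhibitor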
# Details: Purified ALDH1A1, NADH fluorescence, propionaldehyde substrate; series mostly up to 75.3 µM; activity, negative = inhibition: at the top concentration
# Potency means the concentration at half of the fitted maximal effect.
# Sequence of Aldehyde dehydrogenase 1A1 (Homo sapiens) (P00352 whole entry, looked up): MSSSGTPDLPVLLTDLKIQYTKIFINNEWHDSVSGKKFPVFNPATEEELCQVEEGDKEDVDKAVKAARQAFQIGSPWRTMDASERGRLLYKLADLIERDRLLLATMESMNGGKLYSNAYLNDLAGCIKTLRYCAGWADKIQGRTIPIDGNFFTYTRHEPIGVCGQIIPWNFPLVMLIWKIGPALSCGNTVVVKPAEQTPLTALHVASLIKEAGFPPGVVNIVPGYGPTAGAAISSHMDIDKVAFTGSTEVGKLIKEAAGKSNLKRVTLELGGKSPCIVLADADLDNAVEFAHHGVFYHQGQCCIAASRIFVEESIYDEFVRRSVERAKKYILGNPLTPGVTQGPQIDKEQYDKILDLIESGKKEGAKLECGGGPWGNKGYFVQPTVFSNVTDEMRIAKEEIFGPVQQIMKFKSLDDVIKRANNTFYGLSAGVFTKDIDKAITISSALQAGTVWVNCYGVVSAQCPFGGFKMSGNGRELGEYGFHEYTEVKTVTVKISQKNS
SMILES,"activity, negative = inhibition",Potency
COc1ccc(-c2nc(CS(=O)CC(=O)N3CCc4ccccc4C3)c(C)o2)cc1 (stereo unspecified),–,25.1 µM (active)
O=C(CSc1nnc(-c2cccnc2)n1Cc1ccco1)c1ccc(Cl)cc1,-9.79%,–
COc1ccc(OC)c(C(c2nnnn2C(C)(C)C)N2CCc3ccccc3C2)c1 (stereo unspecified),-4.68%,–
COc1ccc(N(CC(=O)NC2CCCC2)C(=O)CS(=O)CC(=O)Nc2ccc3c(c2)OCO3)cc1 (stereo unspecified),16.1%,–
CCOC(=O)C1=C(O)CSC1=Nc1cccc(Cl)c1,3.32%,–
COC(=O)C1=C(C(=O)OC)[C@@H]2N(C)c3ccccc3[C@@]23C[C@@H](C(=O)OC)N(C(C)=O)C3=N1,3.72% [at 13.5 µM],–
CCOC(=O)Cc1ncccc1C(=O)Nc1ccc(OC(F)(F)F)cc1,0.304%,–
Cc1ccccc1NC(=O)c1nn(-c2ccc(F)c(F)c2)ccc1=O,0.92%,–
Cc1cccc(N2C(=O)c3cccnc3C2=O)c1,2.24%,–
CN(C)S(=O)(=O)c1ccc(NC(=O)COC(=O)c2n[nH]c3ccccc23)cc1,-4.11%,–
COc1cccc(NC(=O)Cc2ccc(C)cc2)c1,0.617%,–
Cn1nnc(NC(=O)CSc2ncn[nH]2)n1,3.76%,–
CCC(=O)c1ccc(OCC(O)CN2CC(C)OC(C)C2)cc1 (stereo unspecified),-13.7%,–
O=C(CS(=O)(=O)Cc1ccccc1)NCC1CCCO1 (stereo unspecified),–,25.1 µM (active)
CCCC[C@@H]1C[C@H]1C(NC(=O)c1ccco1)c1ccc(C(=O)OC)cc1 (stereo partly specified),–,22.4 µM (active)
COc1ccc(-c2csc(NC(=O)c3ccc(N4C(=O)CCC4=O)cc3)n2)cc1OC,5.15%,–
COc1ccc(NC(=O)CSc2nc(C)cs2)cc1,3.7%,–
CCn1c(COc2ccccc2)nnc1SCC(=O)NCc1ccco1,12.4%,–
CC(C)Cn1c(CN(Cc2ccccc2)Cc2ccccc2)nc2c1c(=O)n(C)c(=O)n2C,-11.5%,–
COc1cc(Cl)c(S(=O)(=O)n2cnc(C)c2)cc1Cl,10.4%,–
CCNC(=O)COC(=O)CCNC(=O)c1cccc(C)c1,1.01%,–
O=C(NC1CCCC1)C(c1ccc(N2CCOCC2)cc1)N(C(=O)c1ccco1)c1ccccc1F (stereo unspecified),-3.51%,–
O=C(COC(=O)c1cnc(Cl)c(Cl)c1)NCc1ccco1,–,20 µM (active)
NC(=O)Cn1nc([N+](=O)[O-])nc1Oc1ccc(Br)cc1,10.1%,–
CCOC(=O)c1ccc(NC(=O)Cn2nnc(-c3ccc(C)cc3)n2)cc1,0.713%,–
O=C(CCN1C(=O)c2ccccc2C1=O)NCCCn1ccnc1,-1.64%,–

SMILES,"activity, negative = inhibition",Potency
COc1ccc(CN(C(=O)c2cccs2)c2nccs2)cc1OC,2.43%,–
COc1cc2sc(C)nc2cc1C,-4.43%,–
OCCC1CN(Cc2ccc3nsnc3c2)CCN1C1CCCCC1 (stereo unspecified),11.2%,–
CCc1nc2sc(C(=O)O)c(N)c2c2c1CCCC2,5.87%,–
NC(=O)c1ccc(NC(=O)COC(=O)C(Cc2ccccc2)NC(=O)c2ccccc2)cc1 (stereo unspecified),–,0.891 µM (active)
COc1cc(/C=N/O)cc(Br)c1OS(=O)(=O)c1ccc(C)cc1,–,1.58 µM (active)
CC(=O)C1=C(O)C(=O)N(c2cccnc2)C1c1ccc([N+](=O)[O-])cc1 (stereo unspecified),–,20 µM (active)
O=C(Nc1nc(-c2ccc3c(c2)OCO3)cs1)c1ccncc1,5.35%,–
CC(=O)c1ccc(NC(=O)C(C)NCc2ccc(Cl)cc2)cc1 (stereo unspecified),1.47%,–
Cc1ccc(CNC(=O)CCNS(=O)(=O)c2ccc(Br)s2)cc1,-6.51%,–
O=[N+]([O-])c1cccc(-c2nnc3c4ccccc4c4ccccc4n23)c1,-0.482%,–
Cn1c(-c2ccc(F)cc2)cnc1SCC(=O)NCc1ccco1,–,22.4 µM (active)
CCCCOC(=O)Cn1c(=O)n(CC(=O)OCCCC)c2cc(C)ccc21,-4.24%,–
CCn1nnc(NC(=O)c2c(OC)cccc2OC)n1,9.35%,–
COC(=O)c1sc(SC)c(S(=O)(=O)C(C)C)c1N/N=C(\C#N)S(=O)(=O)c1ccccn1,-9.06%,–
CC(=O)Nc1cccc(-c2cnc3ccccc3n2)c1,3.58%,–
CCOC(=O)C1(Cc2cccc(OC)c2)CCN(C(C)CC(C)(C)O)CC1 (stereo unspecified),–,3.55 µM (active)
CC1CCN(CCC(=O)Nc2ccccc2)CC1,5.39%,–
O=C(c1ccc(F)cc1)N1CCCC(c2nc(-c3cccs3)no2)C1 (stereo unspecified),-8.32%,–
COc1cc(SC)ccc1C(=O)Nc1cc(C)ccn1,–,22.4 µM (active)
COC(=O)c1sccc1NN1C(=O)c2ccccc2C1=O,4.1%,–
COc1ccc(-c2ccc(CNCCCN3CCOCC3)o2)cc1Cl,6.17%,–
CCOC(=O)c1ccccc1C(=O)N1CCOCCOCCOCC1,9.52%,–
Cc1ccc(CSCC(N)C(=O)O)cc1 (stereo unspecified),–,31.6 µM (active)
CN(C)c1nc(N)nc(CSc2nnnn2-c2cccc3ccccc23)n1,–,7.94 µM (active)
COC(=O)C(CC(=O)Nc1cc(C)ccc1C)Nc1ccccc1OC (stereo unspecified),4.82%,–

SMILES,"activity, negative = inhibition",Potency
CCN1C(=O)N[C@@H](CCc2ccccc2)C(C(=O)OC)=C1C,5.7% [at 13.5 µM],–
CS(=O)(=O)c1ccc2nnn(OCC(=O)Nc3cccc(C#N)c3)c2c1,–,10 µM (active)
C[C@H]1Cc2c(COc3ccccc3)nc3c(c2CO1)CN(C(=O)Nc1cccc(C#N)c1)CC3,-13.5% [at 13.5 µM],–
O=C1NC(c2ccc(-c3ccccc3[N+](=O)[O-])o2)C(C(=O)c2ccc(Cl)cc2)C(O)(C(F)(F)F)N1 (stereo unspecified),–,20 µM (active)
COc1ccccc1C(=O)N1CC2(C)CC1CC(C)(C)C2 (stereo unspecified),-6.45%,–
CCCC(=O)Nc1nc2ccc(NC(=O)c3c(F)c(F)c(OC)c(F)c3F)cc2s1,5.83%,–
O=C(N/N=C/c1c(Cl)[nH]c2ccccc12)c1sc2ccccc2c1Cl,0.733%,–
COC(=O)c1cccnc1NC(=S)NC(C)C,1.85%,–
CC(Oc1ccccc1)C(=O)NN1Cc2ccccc2C1=N (stereo unspecified),-4.79%,–
Cc1ccccc1NC(=O)Cc1nnc(SCC(=O)N2CCN(c3ccccc3)CC2)n1C,0.43%,–
Cc1ccc(NC(=O)c2csc3c2CCCC3)cc1,–,20 µM (active)
O=C1C=C(c2ccccc2)CCC1,12.6%,–
CCCCCCCC[C@@H](O)/C=C/C=C/C=C\[C@@H](O)CCCC(=O)O,12.3%,–
COc1ccc(N2CC(C)Cn3c2nc2c3c(=O)n(Cc3ccccc3F)c(=O)n2C)c(OC)c1 (stereo unspecified),–,17.8 µM (active)
CCSC1=NCCN1C(=O)c1ccc(S(=O)(=O)N(CC)CC)cc1,-7.18%,–
CCCCCCCCc1c(O)nc(-n2[nH]c(C)c(CCO)c2=O)[nH]c1=O,5.41%,–
Cc1cc(C)n(-c2ccc(C(=O)O)cc2[N+](=O)[O-])n1,-4.66%,–
O=C(Nc1ccc2cn[nH]c2c1)c1ccc(S(=O)(=O)N2CCOCC2)cc1,-7.41%,–
COc1ccccc1CNC(=O)c1cc(=O)c2ccccc2o1,-6.97%,–
Cc1ccc(OCC(=O)NNC(=S)NCc2ccccc2)cc1,-1.88%,–
CC(C)OC(=O)Cn1nc(C(F)(F)F)c2c1CCCC2,-4.53%,–
CNc1nnc(-c2ccco2)s1,-9.61%,–
Cc1nc2ccccc2c(=O)n1CCCn1ccnc1,12.8%,–
CC(C)(c1ccccc1)c1ccc(OCCN)cc1,4.64%,–
Cc1cc(=O)oc2c1c(C)nn2-c1ccc(Cl)cc1,12.1%,–
COc1ccc(CCNC(=O)CN(c2ccccc2)S(C)(=O)=O)cc1,2.48%,–

SMILES,"activity, negative = inhibition",Potency
OC[C@H]1O[C@@H](n2cnc3c(N[C@H]4CC5CCC4C5)ncnc32)[C@H](O)[C@@H]1O (stereo partly specified),6.91%,–
CCc1ccc(NC(=O)Nc2ccncc2)cc1,-2.72%,–
Oc1ccccc1CNCc1ccccc1O,-6.72% [at 13.5 µM],–
CSc1nc(C)nc(C2CC2)c1C#N,-9.62%,–
CCCCC(C(=O)OCC(=O)c1ccc(OC)cc1)N1C(=O)c2ccccc2C1=O (stereo unspecified),-1.59%,–
COc1ccc(-c2nnc(SCC(=O)c3ccco3)n2-c2ccccc2)cc1,2.43%,–
COC(=O)c1cccc(-n2[nH]nnc2=S)c1,–,2.82 µM (active)
COc1cc(CN(C)Cc2nc3cc(C(F)(F)F)ccc3c(=O)[nH]2)ccc1OC(F)F,6.49%,–
Cc1cccc(C)c1NC(=O)Nc1ccccc1-n1ccnc1,0.169%,–
O=C(c1ccc(S(=O)(=O)N2CCOCC2)cc1)N1CCN(c2ccccc2)CC1,2.43%,–
CCC(C)NCC(=O)Nc1ccc([N+](=O)[O-])cc1C(=O)Nc1ccccc1F (stereo unspecified),9.71%,–
COc1ccc(CC(=O)NCc2nnc(SCC(=O)Nc3nccs3)n2C)cc1,-7.51%,–
COc1cccc(CC(=O)N2CCc3nc(COc4ccccc4)c4c(c3C2)CO[C@@H](C)C4)c1,6.69% [at 13.5 µM],–
Cc1ccc(Oc2ccc3c(c2)C(=O)N(c2cccc4cccnc24)C3=O)cc1,–,11.2 µM (active)
CCCC(O)(CCC)C(=O)NN(C(=O)CCl)c1cccc(C)c1,–,39.8 µM (active)
N#Cc1c2c(c(-c3ccccc3)[nH]c1=O)CCCC2,0.588%,–
CSc1nsc(SC)c1NC(=O)OC1CCCCC1,–,20 µM (active)
COc1ccc(-c2nn(-c3ccccc3)cc2/C=C\C(=O)Nc2ccc(C(=O)O)cc2)cc1,-6.04%,–
O=C(CSc1nnc(-c2ccco2)n1-c1ccccc1)NCCc1ccccc1,1.44%,–
Cc1[nH]c2ccccc2c1SCC(=O)Nc1nccs1,16.2%,–
Cc1ccc(COc2ccc(/C=N/NC(=O)CN3CCCCC3)cc2)cc1,8.06%,–
O=C(O)COc1c(Cl)cc(Cl)c2cccnc12,-8.71% [at 13.5 µM],–
Cc1ccc(S(=O)(=O)N2CCOCC2)cc1NC(=O)CSc1nnc(N)s1,4.41%,–
